Measurements: PubChem BioAssay AID602139 (NMMLSC, 2011)
Several values for one entry are separate records, joined by “and”; a condition that tells them apart may be missing. Equal values may be shown once. The list shows a part of the results. Values without a mark were called inactive. Activity calls are given as the source filed them. No stated cut-off is given here; in the data, active means inhibition above about 32%; inactive means the rest.

Tested on: Botulinum neurotoxin type A light chain protease (Clostridium botulinum A str. ATCC 3502)
Experiment: BoNT/A light chain protease inhibitors, confirmation, biochemical, flow cytometry, cherry pick 1 (AID 602139)
Conditions: multiplex microsphere protease assay, at 10 µM, stronger effect = higher value

Q: With `CC1CCc2c(sc3nc4n(c(=O)c23)CCS4)C1` (stereo unspecified) as the molecule, how does the inhibition read?
A: 0.4%

Q: How did the inhibition turn out when `COCCn1nnnc1C(c1cc2ccc(OC)cc2[nH]c1=O)N1CCc2ccccc2C1` (stereo unspecified) was run?
A: 1.1%

Q: For `COc1ccccc1-n1c(-c2cc(-c3ccco3)[nH]n2)n[nH]c1=S`, which inhibition is on record?
A: 1.5%

Q: Which inhibition does the source give for `Cc1ccc(-c2nc(-c3cccnc3)sc2CC(=O)Nc2ccc(C)c(Cl)c2)cc1` here?
A: 7.8%

Q: For `Brc1ccc2ncnc(NCc3cccnc3)c2c1`, which inhibition is on record?
A: -2.2%

Q: With `Cc1cc(S(=O)(=O)NC2CCCC2)ccc1-n1cnnn1` as the molecule, how does the inhibition read?
A: 0.3%

Q: Which inhibition does the source give for `Cc1onc(-c2ccccc2Cl)c1C(=O)NCCn1ccc2ccccc21` here?
A: 2.7%

Q: How did the inhibition turn out when `CC(C)Cc1nnc(NC(=O)CCC(=O)Nc2ccc3cn[nH]c3c2)s1` was run?
A: -0.8%

Q: How did the inhibition turn out when `Nc1ccccc1Sc1cc(Cl)nnc1Cl` was run?
A: -0.2%

Q: `O=S(=O)(NC1CCCCC1N1CCC(O)CC1)c1ccc(Cl)cc1` (stereo unspecified) was tested. Which inhibition did it give?
A: -1%

Q: For `Clc1ccc(-c2ncc3ccccn23)c(Cl)c1`, which inhibition is on record?
A: 2.4%

Q: For `CN1CCN(c2ccc(NC(=O)c3ccccc3)cc2)CC1`, which inhibition is on record?
A: 1.8%

Q: How did the inhibition turn out when `Cc1ccc2[nH]cc(CCNC(=O)C3CCCCC3)c2c1` was run?
A: -0.1%

Q: How did the inhibition turn out when `COc1ccc(C2CC(c3cccs3)=NN2c2nc(C)c(C(C)=O)s2)cc1OC` (stereo unspecified) was run?
A: 33.8% (active) and 32.3% (active)

Q: How did the inhibition turn out when `CCOc1ccc(NC(=O)CC(Cc2ccc(Cl)cc2)C(=O)O)cc1` (stereo unspecified) was run?
A: -0.4%

Q: For `CCN1CCN(C(C(=O)NC2CCCC2)c2cc3c(cc2[N+](=O)[O-])OCO3)CC1` (stereo unspecified), which inhibition is on record?
A: -0.8%

Q: `COC(=O)CN(c1nc(C)c(Cl)c(OC)n1)S(=O)(=O)c1ccc(C)cc1` was tested. Which inhibition did it give?
A: 1.8%

Q: With `COc1cc2cc(CN(CCN3CCCC3)C(=O)Nc3ccccc3Cl)c(=O)[nH]c2cc1OC` as the molecule, how does the inhibition read?
A: -2.7%

Q: Which inhibition does the source give for `CC1CCN(C(=O)c2ccc(S(=O)(=O)Cc3cc(F)ccc3F)c([N+](=O)[O-])c2)CC1` here?
A: 0.4%

Q: With `CCOCC(=O)NCc1ccc2c(c1)cc(C)n2C` as the molecule, how does the inhibition read?
A: 1.8%

Q: How did the inhibition turn out when `Cc1c(NC(=O)c2cccnc2)c(=O)n(-c2ccccc2)n1C` was run?
A: 0.8%
